The values below come from PubChem BioAssay AID819 (Columbia University Molecular Screening Center, 2007).

Hit rate of the full screen: of about 94,000 compounds, about 280 (0.3%) were called active. The sample as a whole holds a higher share of actives than the screen did. Unmarked numbers belong to inactive results.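 Rule for the calls: active = activation above 40%, about the mean plus 3 SD, also judged a hit on visual image review; inconclusive = activation above 40% but not a hit on visual review; inactive = activation not above 40% and no visual hit.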

The nature of the assay: enhancers of NFkB p65 translocation in HUVEC – imaging, IL-1B stimulus, high-content imaging, primary screen (AID 819).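 Note: percent activation is computed from the nuclear over cytoplasmic p65 intensity ratio.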 Conditions: HUVEC IL-1B NFkB p65 nuclear translocation imaging; at 2 µM; hits give high values.
As for `O=C(Cc1ccc(S(=O)(=O)N2CCOCC2)s1)NCCC(c1ccccc1)c1ccccc1`, the activation was 7.66%.
As to `Cc1cccc(C)c1NC1=NC(=S)N(c2ccc(N(C)C)cc2)C1(C)C`, the activation was -11.7%.
For `CCCCn1c(=S)[nH]c2cc(S(=O)(=O)N3CCCCC3)ccc21`, the activation was 6.8%.
Turning to `O=c1c2ccccc2nc2n1C(CSc1ccc(Cl)cc1)CN2` (centres undefined), the activation was -5.53%.
Next, `COc1ccc(C(=O)Nc2nc(-c3ccc(OC)cc3)c(-c3ccc([N+](=O)[O-])cc3)s2)cc1`: 1.5%.
Next, `CCOC(=O)C1(S(=O)(=O)c2ccccc2)CCN(Cc2ccccc2)CC1`: 2.52%.
Then `Cc1nn(C)c(Oc2ccccc2)c1[N+](=O)[O-]`, with -6.86%; and `CCOC(=O)c1c(NC(=S)NC(=O)c2ccco2)sc2c1CCCC2`, with 53.7% (active).
In the case of `Cc1cccc(N(C(=O)Cc2cccs2)C(C(=O)NC2CCCC2)c2ccsc2)c1` (centres undefined), the activation is -6.52%.
With `N#Cc1ccc(Oc2cc(C(F)(F)F)nc(-c3ccccn3)n2)cc1`, the activation was 49.2% (active).
`N#Cc1cc([N+](=O)[O-])ccc1Oc1cccc(/C=N/NC(=O)c2ccc(Cl)cc2)c1`: the activation was 1.88%.
Consider `COc1cnc(SCc2ccc(Cl)c(Cl)c2)nc1Cl`, for which the activation was 20.1%.
Then `COC(=O)c1cccc(-n2[nH]nnc2=S)c1`, with -3.54%.
`O=C(CN1C(=O)NC2(CCCC2)C1=O)Nc1ccc(F)c(F)c1F`: the activation was 40.4% (active).
On to `CCCC(=O)NC(Nc1ccccc1OC)C(Cl)(Cl)Cl` (centres undefined), for which the activation is -10.4%.
For the compound `CCOC(=O)c1c(NC(=O)CCC(=O)NCc2ccco2)sc2c1CCCC2`, the activation was 1.18%.
Then `CCCC1NC(=O)NC(C)=C1C(=O)OCC` (centres undefined), with -16.9%.
Next, `O=C(OCc1cn(-c2ccc(Cl)c(Cl)c2)nn1)c1ccccc1Cl`: 12.2%.
Then `COC(=O)c1ccccc1OCC(=O)N1CCN(c2ccc(Cl)cc2)CC1`, with 11.5%; and `Cc1nc2ccccc2c(-c2ccccc2)c1C(=O)c1ccccc1`, with 9.37%; and `CC(=O)c1ccc(Oc2cc(C)nc(-n3nc(C)cc3C)n2)cc1`, with -11.2%.
With `CCOC(=O)C1=C(CN2CCc3ccccc32)NC(=O)NC1c1cc(C)ccc1C` (centres undefined), the activation was 3.45%.
`O=C(c1ccccn1)c1ncc(C(F)(F)F)cc1Cl`: the activation was -0.58%.
Turning to `CCOC(=O)c1c(NC(=O)CSc2nnc(C)c(=O)[nH]2)sc2c1CCC2`, the activation was -7.67%.
Then `Cc1cccc(N2CCN(C(=O)CN(C)S(=O)(=O)c3ccc4c(c3)CCC(=O)N4)CC2)c1C`, with -2.04%; and `COCC(C)NC(=O)c1ccc(-n2nc(C(F)(F)F)cc2-c2cccs2)cc1` (centres undefined), with 15.7%; and `CON(C)S(=O)(=O)c1ccc2c(c1)NC(=O)C1CCCN21` (centres undefined), with 6.63%.
As to `Cc1ccc(CNC(=O)CCNC(=O)Cn2ccc3ccccc3c2=O)cc1`, the activation was -10.3%.
Then `Cc1ccc2nc(-c3ccccc3)cc(C(=O)O)c2c1`, with 1.92%.
Then `CCn1c(Cc2cccs2)nnc1SCC(=O)c1ccc(C)cc1`, with 8.94%; and `Cc1cc(C)cc(OCC(=O)NNC(=O)c2cc3ccccc3oc2=O)c1`, with -12%; and `O=C(/C=C/c1ccccc1)N/C(=C/c1ccccc1)C(=O)Nc1ccccc1O`, with -5.06%.
Regarding `CC(C)(C)Cc1nnc(NC(=O)c2cc(-c3ccccc3)nc3ccccc23)s1`, the activation was 41.2% (active).
As to `CC1=NC2(CCCc3c2no[n+]3[O-])N(O)C1(C)C` (centres undefined), the activation was 168% (active).
Then `CC(=O)c1ccc(OCCN2CCOCC2)cc1`, with 29.4%; and `CCN(CC)C(=O)CSC1c2ccccc2C(=O)N1c1ccccc1` (centres undefined), with 16.1%; and `O=C(CCn1c(SCC(=O)c2ccccc2)nc2ccccc2c1=O)NCc1ccc(F)cc1`, with 2.29%.
Regarding `Cc1nnc(SCC(=O)NC(=O)NC2CCCC2)n1N`, the activation is -1.65%.
Turning to `CCOC(=O)C1=C(C)NC(C)=C(C(=O)OCC)C1c1ccccn1`, the activation was 1.56%.
Then `CCOC(=O)c1c(NC(=O)CSc2nnc(CNc3ccc(C)cc3C)o2)sc(C)c1C`, with 13.4%.
With `COc1ccc(CCN(C(=O)COc2ccccc2)c2nc(-c3ccccc3)cs2)cc1OC`, the activation is 4.5%.
Next, `CCOC(=O)c1c(C)oc2cc(Br)c(OCC(N)=O)cc12`: -3.13%; `CCCC(O)(c1ccc(OC)cc1)C(CN(C)C)c1ccccc1` (centres undefined): 8.96%; `COc1ccc(OCC(=O)NN2Cc3ccccc3C2=N)cc1`: 12.3%.
For the compound `COc1ccc(OCC(=O)NNC(=O)c2ccc(-c3ccccc3)cc2)cc1`, the activation is 21.4%.
Next, `Cc1cc(OC(=O)c2c(Cl)cccc2Cl)nc(C)n1`: 23%; `c1ccc(-c2csc(N3CCc4ccccc4C3)n2)cc1`: -1.32%.
Then `CCOC(=O)C1=NNC2(c3ccc(Cl)cc3)C(=O)N(c3cc(C)cc(C)c3)C(=O)C12` (centres undefined), with -2.6%.
Next, `C/C=C/C(=O)Nc1nnc(C(C)C)s1`: 11.2%; `O=C(CN1CCSCC1)N/N=C/c1ccc(F)cc1F`: 6.22%; `O=[N+]([O-])c1ccc(Oc2ccc(F)cc2Br)c2ccncc12`: -1.85%.
On to `Cc1[nH][nH]c(=O)c1C(c1ccc(-c2ccc(Cl)cc2)o1)c1c(C)[nH][nH]c1=O`, for which the activation is 49.6% (active).
Then `CCCCCCCC(=O)NC(Nc1ccccc1OC)C(Cl)(Cl)Cl` (centres undefined), with -6.09%.
In the case of `CCOC(=O)/C(=C\c1ccc([N+](=O)[O-])cc1)C(=O)c1cc(C(C)=O)c(Nc2ccccc2)s1`, the activation was -4.36%.
As to `Cc1cccc(-n2ncc(C#N)c2-n2cccc2)c1`, the activation was -2.16%.
As to `Cc1cc(C)n(-c2c(F)c(F)c(COC(=O)c3ccccc3)c(F)c2F)n1`, the activation is 17.9%.
Next, `CCOCCOCCC(C(=O)O)P(=O)(c1ccccc1)c1ccccc1` (centres undefined): 2.8%; `OCCN(Cc1ccccc1)Cc1ccc(Cl)cc1`: -4.34%; `Cc1ccccc1OC/C(O)=C(\C#N)c1nc2ccccc2[nH]1`: -7.29%.
Next, `COC(=O)c1ccc(OCC(=O)NC(C)(C)C)cc1`: -5.58%; `ONC(=Nc1ccc(Cl)cc1)c1ccccc1Cl`: 16.3%; `Cn1c2ccccc2n2c(=O)c(=O)n(CC(=O)c3ccc(F)cc3)nc12`: 47.4% (active).
Next, `NS(=O)(=O)c1ccc(Nc2nc(-c3ccccc3)cs2)cc1`: -18.6%.
For `O=c1c(-c2ccc3c(c2)OCCO3)c(C(F)(F)F)oc2cc(O)cc(O)c12`, the activation is 9.87%.
Then `O=C(Cn1c(-c2cscn2)nc2ccccc21)Nc1ccc(Cl)cc1`, with 3.1%.
Next, `O=C(N/N=C/C=C/c1ccccc1)C1CC1(c1ccccc1)c1ccccc1` (centres undefined): 4.51%; `COc1ccccc1CSc1nc2ccccc2[nH]1`: 0.73%.
Next, `Cc1nn(C)cc1/C=C1\CCC/C(=C\c2cn(C)nc2C)C1=O`: -13.1%; `COc1ccc(C2C=C(c3ccc(Br)cc3)Nc3nc(NS(C)(=O)=O)nn32)cc1` (centres undefined): 5.63%; `Cc1nc2c(-c3ccc(F)cc3)c(C)nn2c(C)c1CCC(=O)NCc1ccco1`: -8.14%.
Take `Cc1ccc(OCC(=O)Nc2cccc3c2CCCC3)cc1C`: the activation was 13.2%.
Next, `Nc1ccc(-c2sc(N)nc2-c2ccccc2)cc1`: -1.63%; `Cc1ccc(NC(=S)N/N=C2/CCCc3c(C)cc(C)cc32)cc1`: 10.5%; `COc1ccccc1C(=O)n1nc(-c2ccccc2)nc1N`: 13.8%.
Then `Cc1ccc(-c2cc(C(=O)Nc3nn[nH]n3)c3ccccc3n2)c(C)c1`, with -7.54%; and `O=C(CSc1nnnn1-c1ccccc1)NCc1ccco1`, with -8.15%.
For the compound `CC(=O)NC1=NN(C(C)=O)C(C)(c2ccc(Cl)s2)S1` (centres undefined), the activation is -0.11%.
Then `O=c1c2c(nc3nc[nH]n13)CCC2`, with 17.9%.
Next, `CCC(=O)Nc1ccc2nc(C)n(Cc3ccccc3Cl)c(=O)c2c1`: -5.54%.
Next, `C/C(=N\NC(=O)c1ccc(C)cc1)C1C(=O)c2ccccc2C1=O`: -6.49%.
For `CCC1(CC)NC(=O)N(CC(=O)OCC(=O)Nc2ccc(C(F)(F)F)cc2)C1=O`, the activation is -31.3%.
With `Cc1nnc(SCC(=O)N/N=C/c2cn(-c3ccccc3)nc2-c2ccc(F)cc2)n1-c1ccccc1`, the activation is -16.3%.
Take `CC(=O)c1cnn(-c2cc(Oc3ccc(F)cc3)ncn2)c1C`: the activation is 10.6%.
With `CC(Oc1ccc(-c2ccccc2)c(F)c1)c1ccn(S(=O)(=O)c2cccc3ccccc23)n1` (centres undefined), the activation is -9.3%.
In the case of `CCOC(=O)CSc1ncc(-c2cccc(Cl)c2)cn1`, the activation is 4.13%.
Turning to `CC(C)(CCl)C(=O)Nc1ccc(Sc2ccc(F)cc2)cc1`, the activation is -5.55%.
Turning to `CCOC1CS(=O)(=O)CC1OCC` (centres undefined), the activation is 12.8%.
As to `CCNC(=S)NNC(=O)Cc1ccccc1`, the activation was 0.95%.
Next, `CCN1CCN(Cc2nc3c(c(=O)n(C)c(=O)n3C)n2CC(=O)c2ccccc2)CC1`: 21.5%; `O=C(COc1ccc2ccccc2c1)N1CCN(C(=O)c2cccs2)CC1`: -12.1%; `Cc1cc2c(cc1C)N(C(=O)CN1C(=O)c3ccccc3C1=O)C(C)(C)c1ssc(=S)c1-2`: 17.4%.
Then `COc1ccc(CCN2C(=O)C3CC=C(C)CC3C2=O)cc1OC` (centres undefined), with 4.82%; and `O=C(CSCc1ccc([N+](=O)[O-])cc1)Nc1cccc(C(=O)Nc2ccccc2C(=O)O)c1`, with 7.87%.
For `COc1ccccc1OCCNc1cc(N2CCOCC2)ccc1[N+](=O)[O-]`, the activation was 7.12%.
